Rows were chosen to be rich in hits. Some 3.8% of all compounds tested hit in one or more screens of this group.
TGFb SMAD3 inh = blocks TGF-b signaling; HepG2 CAGA-GFP TGF-b/SMAD3 reporter, GFP fluorescence, 18 h; TGF-beta stimulated, 500 pg/mL final; 410,000 tested, 1.2% active; Potency, µM (titrated, usually from 46.1 µM), inactives show at the highest dose activity, negative = inhibition, actives largely listed as inhibitors; also: % is scaled to controls: 0 for no effect and ±100 for the full control effect; nearly all actives have a fitted effect of over 65% in size
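HEPG2 CAGA-GFP reporter cells (1000/well, DMEM with 1% FBS) received compounds, then recombinant TGF-beta at 500 pg/mL final for 18 hours at 37 degrees C. Per-cell GFP summed per well was normalised to unstimulated and stimulated DMSO controls before curve fitting.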
HepG2 tox = counter-screen for TGF-b inhibitors: cytotoxicity in HepG2 cells; HepG2 CAGA-GFP viability, ATP luminescence, 18 h; Potency, µM (titrated, usually from 46.1 µM), for inactives: at the top dose activity change, negative = cytotoxicity, actives largely listed as cytotoxic; 410,000 tested, 0.76% active; AID 588856
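HepG2 CAGA-GFP cells (1000/well, DMEM with 1% FBS) received compound, then TGF-beta at 500 pg/mL final, and were incubated 18 hours at 37 degrees C. Viability was read by CellTiter-Glo luminescence. Media-only wells were set as complete cell-killing and DMSO as no toxicity.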
ATXN2 expr inh = inhibitors of ATXN2 expression; 360,000 tested, 0.72% active; Potency, µM (doses to about 57 µM), inactives show top-dose activity change, negative = inhibition, actives largely listed as inhibitors; AID 1745845; HEK-293 ATXN2-luciferase reporter, luminescence, 24 h; also: % is scaled to controls: 0 for no effect and ±100 for the full control effect; nearly all actives have a fitted effect of over 55% in size
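qHTS (up to 57 uM final) was run with 24 h compound exposure of reporter cells at 37 °C. Each well was multiplexed: SteadyGlo luminescence measured ATXN2-luciferase expression after a fluorogenic Gly-Phe-AFC viability readout (25 uM final).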
HT1080NT lethal = kills 2HG-producing HT-1080-NT fibrosarcoma cells. Potency, µM (series often up to 46.1 µM), for the others: at the highest dose activity, negative = less viability, usual class: cytotoxic. 360,000 tested, 1.6% active. HT-1080-NT fibrosarcoma viability, CellTiter-Glo ATP luminescence, 48 h;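 also: NT is the 2HG producing partner of a matched IDH1 knockdown line; 0% = DMSO-treated cells and -100% = media-only wells without cells; nearly all actives have a fitted effect of over 55% in size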
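Viability by CellTiter-Glo luminescence after 48 h compound exposure at 37C of HT-1080-NT cells (750/well, RPMI, 5% FBS). % activity scaled between DMSO wells and medium-only wells, then curve-fitted and categorized by curve class.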
ATXN viability = reduces viability in counter-screen for ATXN expression inhibitors. Potency, µM (highest dose often 56.7 µM), usual class: cytotoxic. S2 cells (HEK-293 line with an ATXN2-luciferase reporter) viability, CellTiter-Fluor protease fluorescence, 24 h. 400,000 tested, 0.49% active. AID 651635; also: nearly all actives have a fitted effect of over 40% in size
HT1080 IDH1KD tx = toxicity to HT-1080 IDH1 knockdown cells (counter line). AID 686971. 360,000 tested, 2% active. HT-1080 IDH1 knockdown viability, ATP luminescence, 48 h. Potency, µM (series often up to 46.1 µM), without a hit: at the top dose activity, negative = toxicity, actives largely listed as cytotoxic;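 also: 0% = DMSO wells and -100% = cell-free medium wells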
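After a 2 h attachment period, IDH1KD HT-1080 cells took pin-transferred compound for 48 h at 37 °C; ATP-based luminescence after 10 min room-temperature reagent incubation reported viability.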
An asterisk follows results filed as active; i = inactive; ? = inconclusive; · = not tested or not shown; ! = a repeat was not active; [ ] = dose if it differs, or a comment. Calls follow the shape of the dose curve; as a rule, active = well fitted curve in the direction sought with a large enough effect; inconclusive = small, poorly fitted or top-dose-only effect, or another doubt; inactive = no such curve, though single readings can be large; an effect the other way counts as inactive or inconclusive. Potency is read from the fitted curve at half-maximal effect.

SMILES	TGFb SMAD3 inh	HepG2 tox	ATXN2 expr inh	HT1080NT lethal	ATXN viability	HT1080 IDH1KD tx
CCCCN(CC)CCNC(=O)c1cc2c(=O)[nH]c3ccc(C)cc3c2s1	?	-71.5%	-14.4%	16.4µM*	i	18.4µM*
CN(C)c1ccc(-n2cccc2/C=C/[N+](=O)[O-])cc1	11.5%	-3.2%	?	6.51µM*	29.9µM*	6.51µM*
COc1ccc(-n2c(SCc3ccccn3)nc3c(c2=O)SCC3)cc1OC	-7.5%	20µM*	1.1%	-4.2%	i	1.0%
O=C(Cc1ccc(F)cc1)NCCc1csc(-c2cccc(F)c2)n1	-28.8%	-24.1%	-29.4%	·	i	·
O=c1c2ccccc2sc2nc(CCl)nn12	?	-53.8%	?	6.51µM*	?	4.61µM*
C[C@H](CO)N1C[C@H](C)[C@H](CN(C)S(=O)(=O)c2cn(C)cn2)Oc2ccc(NC(=O)Nc3ccc(C(F)(F)F)cc3)cc2CC1=O	?	-0.1%	-0.6%	5.17µM*	?	23.1µM*
C=CCOC(=O)c1[nH]c2c(c1C)C(=O)CC(c1ccco1)C2 (stereo not drawn)	?	-0.4%	-1.4%	?	?	0.366µM*
C[C@H]1CN([C@@H](C)CO)C(=O)Cc2cc(NS(=O)(=O)c3ccc(Cl)cc3)ccc2O[C@@H]1CN(C)C(=O)Nc1cccc2ccccc12	-23.6%	-0.9%	-6.3%	-0.3%	i	0.3%
CC(C)=CCC/C(C)=C/CNC(=O)C[C@H]1C[C@H](C(=O)N2CCOCC2)[C@@]2(C)c3[nH]c4cc(CCC(=O)N(C)C)ccc4c3CCN2C1=O	?	-21.6%	?	-10.6%	?	-7.6%
O=C1C2C3CCCC3=C3CCCC3C2C(=O)N1c1ccccc1Cl (stereo not drawn)	?	-32.0%	·	·	·	·
Cc1[nH]c2c(ccc3cccnc32)c1C	4.6%	-14.2%	4.3%	0.7%	i	0.3%
O=C(c1ccc2c(Cl)c3c(nc2c1)CCCC3)N1CCN(c2cccc(Cl)c2)CC1	?	2.7%	2.5%	·	i	·
Fc1cc(-c2cccc3ncc(-c4cnn(C5CCNCC5)c4)nc23)cc(F)c1CN1CCOCC1	·	·	24.3µM*	·	·	·
CCn1cc2nc(SCC(=O)Nc3ccc(OC)cc3OC)n(Cc3ccc(OC)cc3)c(=O)c2n1	-1.6%	2.0%	-11.9%	3.66µM*	?	5.17µM*
CC(C)OC(=O)C(C(=O)OC(C)C)=C1SC=CS1	·	·	1.5%	·	i	·
Cc1cccc(NC(=O)CSc2nc3ccccc3c3nc(CCc4c(C)n[nH]c4C)nn23)c1	?	-10.8%	31.6µM*!	?	15.8µM*	?
CCOC(=O)Cc1ccc(NC(=O)c2ccc(C(C)(C)C)cc2)cc1	-17.1%	-56.7%	2.82µM*	-29.2%	?	?
O=C(Nc1cccnc1)c1cn(-c2ccccc2)nc1-c1cccs1	-20.2%	-23.1%	5.4%	0.0%	i	0.0%
CCN1CCN(C(=O)c2sc3ncnc(NCC4CCCO4)c3c2C)CC1 (stereo not drawn)	·	·	·	·	i	·
CSc1nc(N(C)NC(=O)c2ccccc2)c2ccccc2n1	-7.3%	3.3%	-19.4%	0.581µM*	?	0.581µM*
Cc1ccc(/C(=N\O)c2oc3c(C)c4oc(=O)cc(C)c4cc3c2C)cc1	?	-17.6%	?	?	?	23.1µM*
O=C(Nc1nccs1)c1ccc(COc2ccccc2Br)o1	?	-17.2%	3.4%	10µM*	i	?
O=[N+]([O-])/C=C\c1ccc(N2CCOCC2)cc1	?	-64.3%	?	20.6µM*	?	14.6µM*
Cc1ccc(NC(=O)c2cc(N3CCOCC3)nc3ccccc23)cc1	-6.7%	-6.5%	-13.0%	10µM*	i	?
O=C(NCCCCCCCN1CCCCCCC1)C(C1CCCCC1)C1CCCCC1	17.8µM*	-2.9%	?	-16.0%	·	?
SMILES	TGFb SMAD3 inh	HepG2 tox	ATXN2 expr inh	HT1080NT lethal	ATXN viability	HT1080 IDH1KD tx
O=C(NCCc1ccccc1)c1cnc2sc(N3CCCCCC3)nn2c1=O	0.0%	-13.6%	·	·	·	·
COCc1c(C(=O)N2CCN(C3CCCC3)CC2)cnn1-c1ncc2c(n1)-c1ccccc1CCC2	·	·	·	·	i	·
COc1ccc(C(=O)NC2CCCc3ccccc32)cc1[N+](=O)[O-] (stereo not drawn)	-12.7%	1.8%	-23.7%	?	i	14.6µM*
CC(=O)c1ccc(-c2cnc3c(NC=O)cc(-c4ccc(C(=O)NC5CC5)cc4)cn23)cc1	?	4.5%	?	14.6µM*	?	7.31µM*
Cc1cc(C)cc(N2CCn3c2nc2c3c(=O)n(Cc3c(F)cccc3Cl)c(=O)n2C)c1	-4.7%	3.1%	·	·	·	·
Cn1cccc1-c1cc2n(n1)CCC(=O)N2CCCC(=O)NCc1cccc(Cl)c1	-12.7%	6.4%	4.8%	·	?	·
CN1CCN(c2ncnc3c2ncn3[C@H]2CN(Cc3ccc(C(=O)O)cc3)C[C@@H](CO)O2)CC1	-3.4%	0.6%	3.3%	25.6%	i	1.8%
Cn1nc(C(F)(F)F)c(-c2ccc(Br)cc2)c1NC(=O)Nc1ccc(F)cc1F	?	-5.5%	?	?	i	18.4µM*
COc1c([N+](=O)[O-])ccc(N)c1N	-1.1%	2.3%	·	·	·	·
CCN(CC)CCNC(=S)Nc1ccc2nc(N3CCN(C)CC3)cc(C)c2c1	12.9%	-4.0%	-18.2%	?	?	-19.6%
COC(=O)CSCc1nc(-c2ccc(C(=O)OC)cc2)oc1C	-2.0%	-4.9%	4.47µM*	·	i	·
CC(=O)c1[nH]c(C)c(C(=O)NCc2ccc(Cl)cc2)c1C	?	-13.2%	·	·	·	·
O=C(CNc1cccc2ccccc12)N/N=C/c1ccc([N+](=O)[O-])o1	6.31µM*	7.94µM*	?	?	?	?
Cc1noc(-c2ccc(CSCCC(=O)O)cc2)c1NC(=O)OC(C)c1ccccc1Cl (stereo not drawn)	·	·	10.6%	·	·	·
CC[n+]1c(/C=C/C=C/N(C(C)=O)c2ccccc2)sc2cc(OC)ccc21	168.2%	-37.3%	20µM*	?	31.6µM*	?
